Results published in PubChem BioAssay AID1578 (Sanford-Burnham Center for Chemical Genomics, 2009).
Screen size: about 290,000 compounds; about 3,000 (1%) were called active. Many of the other results were omitted from the sample, so actives are more common in it than they were. Values without a mark were called inactive. Cut-off read from the data, not from the text of the source: active = inhibition mostly above about 36% (no sharp cut-off); inactive = mostly below about 34%.

Assay: inhibition of NOD1-driven NF-kB reporter – cell-based, luminescence, uHTS, primary screen (AID 1578);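 note: HEK-293T reporter cells stimulated with the NOD1 agonist gamma-tri-DAP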
Conditions: NOD1-driven NF-kB luciferase reporter cells, at 4 µM, active compounds read high

SMILES | inhibition
CCOc1ccc(N(CC(=O)N2CCCCC2)S(=O)(=O)c2ccc(Cl)cc2)cc1 | 5.7%
CCOc1cccc(/C=N/Nc2nc(N3CCCC3)nc(N3CCCC3)n2)c1O | 33.4% (active)
CCOC(=O)/C(=C\c1cccc(O)c1)c1nc2sc(C)c(C)c2c(=O)[nH]1 | 105% (active)
CCOc1ccc(NC(=O)C2CC(=O)N(C)C(=Nc3ccc4c(c3)OCO4)S2)cc1 (centres undefined) | -34.5%
COC(CNC(=O)c1cn(C)c2ccc(S(=O)(=O)N(C)C3CCCCC3)cc2c1=O)OC | -18.2%
CC(C)N(C)Cc1nnnn1CC(=O)N(C)Cc1cccc(Cl)c1 | -14.1%
CC(Sc1nc(N)c(NC(=O)c2ccc(Br)o2)c(=O)[nH]1)C(=O)O (centres undefined) | -18.7%
CCOC(=O)c1c(NC(=O)C(=O)N/N=C/c2ccccc2OC)sc2c1CCCCC2 | 7.6%
O=C(c1ccc2nc(Cc3cccc(Cl)c3)oc2c1)N1CCC[C@H]1CO | -34%
Cc1cc(-c2ccc(C)c(S(=O)(=O)N3CC(=O)Nc4ccccc43)c2)on1 | -2.5%
O=C(COC(=O)Cc1cccs1)Nc1ccc(F)c(F)c1F | -10.6%
COc1ccc(NC(=O)c2cc(S(=O)(=O)N3CCOCC3)cn2C)c(OC)c1 | -19%
N#Cc1c(Nc2ccccc2)sc(C(=O)c2ccc(F)cc2)c1N | 5.2%
CCc1ccc(C(=O)/C=C/Nc2ccc(S(=O)(=O)Nc3cnc4ccccc4n3)cc2)cc1 | 4%
C=C(C(=O)c1ccccc1)C(C)C(=C)C(=O)c1ccccc1 | 99% (active)
CS(=O)(=O)Nc1nc2ccccc2[nH]1 | -0.8%
COc1ccc(C(C(=O)NC2CCCC2)N(C(=O)c2ccoc2C)c2ccc(C)cc2)cc1 (centres undefined) | -10.4%
CN(Cc1ccccc1)C(=O)c1ccccc1NC(=O)c1ccco1 | 54.5% (active)
CNc1ccc(Cl)nn1 | -42.7%
CC(C)Cc1ccc(CN2CCC(n3nccc3NC(=O)C3CCCC3)CC2)cc1 | -7.7%

SMILES | inhibition
CCCN1CN(Cc2ccccc2)CNC1=S | -23.1%
CC(Oc1ccccc1)C(=O)N=Nc1c(O)[nH]c2ccc(Br)cc12 (centres undefined) | -9.4%
OCCNCCCCOc1cccc(Br)c1 | 75.8% (active)
NNC(=O)CCN1CCN(Cc2ccccc2)CC1 | 45.4% (active)
CCN1CCCC1CNC(=O)c1ccc(CS(=O)(=O)c2ccccc2C)o1 (centres undefined) | 4.8%
CCOC(=O)c1sc(N(Cc2ccccc2)C(=O)COC(=O)c2ccc(O)cc2)nc1C | 62.2%
CC1=C/C(=N\NC(=S)NCCc2ccccc2)CC(C)(C)C1 | -43.4%
O=C(Cc1ccccc1)NN1C(=O)C2C3C=CC(C3)[C@@H]2C1=O (some centres undefined) | -12.9%
Cc1cccc(Nc2nc(N)nc(CN3CCC(C)CC3)n2)c1C | -38.2%
O=S(=O)(Nc1nc2ccccc2[nH]1)c1ccc2ccccc2c1 | 56.9%
CCN(CC)CC(=O)c1c[nH]c2ccc(C)cc12 | -11.4%
O=[N+]([O-])c1cc(Cl)cc(/C=N/Nc2nc3ccccc3s2)c1O | 1.6%
Cc1nc2cc(-c3ccccc3)[nH]n2c(=O)c1C | -59.1%
Cc1ccc(C(=O)NC(=S)N2CCN(c3cc(C)ccc3C)CC2)cc1 | 55.1% (active)
O=C(CSc1nnc(Cc2ccccc2)o1)NC1CCCCC1 | -2.8%
CC(OC(=O)c1ccco1)C(=O)NC1CCCC1 (centres undefined) | -27.9%
Cc1ccc(C)c(C(=O)CN2C(=O)c3ccccc3C2=O)c1 | 56.5% (active)
O=C(CN1CCOCC1)OCCCc1ccccc1 | -23.1%
Cc1c(C)c2ccc(O)c(CN3CCN(C)CC3)c2oc1=O | 2%
CCOc1ccc2nc(SCC(=O)c3ccc(O)cc3O)sc2c1 | 51.8% (active)

SMILES | inhibition
O=C(c1ccccc1)c1c[nH]c2ccccc12 | -14.2%
Clc1ccc(-c2nn3c(-c4ccncc4)nnc3s2)c(Cl)c1 | 59% (active)
CS(=O)(=O)Nc1ccc(C(=O)NCCC2=CCCCC2)cc1 | -9.5%
CCOc1ccc(-c2nc(N)ncc2-c2ccc(OC)cc2)c(O)c1 | 7.2%
COc1ccc(/C=C/c2ccc3cccc(O)c3n2)cc1Br | 6.9%
CCn1c(=O)c(C(=O)CC#N)c(N)n(Cc2ccccc2)c1=O | -11.1%
CCOC(=O)Cn1nc(C)c(NC(=O)COc2ccc([N+](=O)[O-])cc2)c1C | -8.3%
N#CCSc1n[nH]c2nc3c(c(=O)n12)C1(CCCCC1)Cc1ccccc1-3 | 48% (active)
ON=C1c2cc(OCCN3CCCCC3)ccc2-c2ccc(OCCN3CCCCC3)cc21 | 0.3%
COc1ccccc1OC(=O)C1CC(=O)N(c2ccc(Cl)cc2)C1 (centres undefined) | -7.8%
NC(=O)C1CCN(Cc2ccc(OCc3ccccc3)cc2)CC1 | -29.8%
CC1=C(C(=O)OCc2ccccc2)C(c2ccccc2OC(F)F)NC(=O)N1 (centres undefined) | 11.1%
Cc1cc(C)cc(-n2ncc3c2CCCC3NC(=O)C2(C(N)=O)CC2)c1 (centres undefined) | -11.6%
CCCn1c(SCC(=O)Nc2nnc(C(C)C)s2)nc2c1c(=O)n(C)c(=O)n2C | 34%
COc1cc(CNC2CCCCCCC2)ccc1OCC(N)=O | -34.5%
Nc1ccc(Nc2ccccc2N)cc1 | 2.7%
O=C(NN1CCOCC1)c1ccc(Cl)cc1[N+](=O)[O-] | -11.4%
NC1=NC(=O)/C(=C/c2ccc(Br)cc2)S1 | 25%
O=C(Oc1ccc(Cl)c2cccnc12)c1cccc([N+](=O)[O-])c1 | -6.9%
